In the library only some 8.9% were active in any assay of this set; here they are far more common.
IMPase Li inh – cell-permeable IMPase inhibitors with lithium potentiation; CHO-M1 cells, IP1 TR-FRET (IP-One), carbachol + lithium; Potency, µM (doses to about 59.4 µM), for the others: top-dose activity, negative = IMPase inhibition, hits mostly inhibitors; 210,000 compounds, 0.35% hits;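 further: IP1 builds up when IMPase is blocked and the TR-FRET signal falls; potency means the concentration at half of the fitted maximal effect; plate controls were basal vehicle for no effect and high inhibitor control for full effect; nearly all actives have a fitted effect of over 50% in size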
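Lithium-sensitised IP1 accumulation assay; M1-expressing CHO cells treated 30 min at 37C with compound. Competitive antibody detection by time-resolved FRET followed a 10 min room-temperature lysis step.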
NPSR antagonist – blocks cAMP signaling of the human neuropeptide S receptor; CHO-NPSR cells, cAMP TR-FRET, antagonist mode; AID 1461; Potency, µM (doses to about 38.3 µM), inactives show at the top dose activity change, negative = inhibition, actives largely listed as inhibitors; Q6W5P4; 220,000 compounds, 1% hits; further: potency means the concentration at half of the fitted maximal effect; nearly all actives have a fitted effect of over 50% in size
Target sequence (Q6W5P4 whole entry, looked up): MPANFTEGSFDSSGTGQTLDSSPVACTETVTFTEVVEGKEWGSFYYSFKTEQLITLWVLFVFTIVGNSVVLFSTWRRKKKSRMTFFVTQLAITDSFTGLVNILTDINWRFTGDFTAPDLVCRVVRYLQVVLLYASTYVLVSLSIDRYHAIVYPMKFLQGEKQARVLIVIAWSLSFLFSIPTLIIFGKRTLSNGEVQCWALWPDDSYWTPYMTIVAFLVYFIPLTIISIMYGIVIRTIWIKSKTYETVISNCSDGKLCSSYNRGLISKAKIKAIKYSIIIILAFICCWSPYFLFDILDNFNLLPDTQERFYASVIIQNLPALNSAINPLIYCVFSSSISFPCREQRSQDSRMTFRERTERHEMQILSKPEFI
ALOX12 inhib – blocks human 12-lipoxygenase activity; purified 12-hLO, xylenol orange hydroperoxide absorbance; 150,000 compounds, 0.12% hits; Potency, µM (highest dose often 57.1 µM), for inactives: at the top dose activity change, negative = inhibition, most hits filed as inhibitors; AID 1452; further: potency means the concentration at half of the fitted maximal effect; nearly all actives have a fitted effect of over 55% in size
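Hydroperoxide formation by human 12-lipoxygenase from 40 uM arachidonic acid was followed colorimetrically via ferric-xylenol orange complex, using the 573/405 nm absorbance ratio. Enzyme concentration was 150 nM, with 30 min reaction at room temperature.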
IMPase cell inh – cell-permeable inhibitors of inositol monophosphatase (IMPase); CHO-M1 cells, IP1 accumulation, HTRF TR-FRET ratio; 120,000 tested, under 10 active; inhibition (IP1 accumulation), % at 46.1 µM; P97697; active means well fitted curve in the direction sought with a large enough effect in the signal ratio, not every such curve was filed as active; inconclusive means small, poorly fitted or top-dose-only effect, or a change in a side signal; inactive means no such curve, though single readings can be large or run the other way; the % refers to the signal ratio;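 further: cells stimulated with carbachol in lithium chloride buffer; plate controls were DMSO basal wells for no effect and reference inhibitor wells for full effect; higher means more IMPase inhibition seen as more IP1 and lower FRET ratio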
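Measured: the HTRF emission ratio (665/620 nm) plus the 620 nm donor channel, each fitted to the Hill equation to give AC50. Cells were CHO-M1 given compounds up to 46 uM and a 30 min carbachol stimulation at 37C.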
ALDH1A1 inh – blocks purified human ALDH1A1 activity; Potency, µM (titrated, usually from 75.3 µM), for the others: top-dose activity, negative = inhibition, usual class: inhibitors; 220,000 compounds, 7.3% hits; Purified ALDH1A1, NADH fluorescence, propionaldehyde substrate; P00352; AID 1030; active means well fitted inhibition curve with a large enough effect, not every such curve was filed as active; inconclusive means small, poorly fitted or top-dose-only effect, or another doubt; inactive means no such curve, though single readings can be large or run the other way;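 further: potency means the concentration at half of the fitted maximal effect; plate controls were no enzyme wells and a reference inhibitor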
HPGD block – HPGD (human) dehydrogenase inhibition | purified HPGD, NADH fluorescence kinetic, PGE2 substrate | Potency, µM, for the others: at the top dose activity change, negative = inhibition, actives largely listed as inhibitors | 150,000 compounds, 4.3% hits | AID 894; active means well fitted inhibition curve with a large enough effect, not every such curve was filed as active; inconclusive means small, poorly fitted or top-dose-only effect, or another doubt; inactive means no such curve, though single readings can be large or run the other way; further: potency means the concentration at half of the fitted maximal effect
Target sequence (P15428 whole entry, looked up): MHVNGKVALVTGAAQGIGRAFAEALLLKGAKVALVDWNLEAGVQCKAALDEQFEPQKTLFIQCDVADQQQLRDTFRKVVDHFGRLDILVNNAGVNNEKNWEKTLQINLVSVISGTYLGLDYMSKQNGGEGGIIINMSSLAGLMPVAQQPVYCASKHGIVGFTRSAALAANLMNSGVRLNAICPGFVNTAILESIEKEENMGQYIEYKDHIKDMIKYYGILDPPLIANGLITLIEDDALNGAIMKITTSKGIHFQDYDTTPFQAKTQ
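20 nM HPGD preincubated 15 min at room temperature with compound in 50 mM Tris-HCl pH 8, 0.01% Tween 20. Started with 1 mM NAD+ and 30 uM prostaglandin E2; NADH fluorescence (360/450 nm) read 5 times over 30-s intervals, last minus first.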
Active calls of the source: *; ? = inconclusive; . = no result given; [ ] = dose if it differs, or a comment. Unless noted, the call rests on the fitted dose curve; in most records, active means well fitted curve in the direction sought with a large enough effect; inconclusive means small, poorly fitted or top-dose-only effect, or another doubt; inactive means no such curve, though single readings can be large; an effect the other way counts as inactive or inconclusive. Unless noted, on the % scale 0 is the no-effect control and ±100 the full control effect.

SMILES | IMPase Li inh | NPSR antagonist | ALOX12 inhib | IMPase cell inh | ALDH1A1 inh | HPGD block
COc1ccccc1N1C(=N)S/C(=C\c2ccc(-c3ccccc3C(=O)O)o2)C1=O | 2% | -21% | -3% | . | ? | 25µM*
COc1ccc(Br)c(C(=O)NCCC(C)C)c1 | -2% | 22% | 0% | . | 6% | 13µM*
Cc1cc(C(=O)Nc2nc(-c3ccccn3)cs2)ccc1[N+](=O)[O-] | -2% | -15% | . | . | ? | .
CC(=C/c1ccccc1)/C=N/n1c(-c2ccco2)n[nH]c1=S | 1%[38.3 µM] | -25%[46.1 µM] | ? | 0 | ? | 5µM*
CC12CCC(c3c(C(=O)Nc4nccs4)nn(-c4ccccc4)c31)C2(C)C (stereo not drawn) | 18%[38.3 µM] | ? | -5% | -4 | 4µM* | -21%
COc1ccc(CN2CCN(C(=O)C3CCN(S(=O)(=O)c4cccs4)CC3)CC2)c(OC)c1OC | 10% | 10% | . | . | ? | .
O=C(Nc1ccccc1)N1CCCC2(CCN(C(=O)c3ccco3)CC2)C1 | 17% | . | 1% | . | 20µM* | 1%
CC(=O)N1CCc2cc(S(=O)(=O)CCC(=O)NCc3ccco3)ccc21 | -11% | 15% | . | . | 12% | .
CN(C)c1ccc(/C=N/NC(=O)c2cccc(C(=O)N/N=C/c3ccc(N(C)C)cc3)n2)cc1 | 5% | -6% | . | . | 2% | .
CCC(C)NC(=O)CN1C(=O)NC2NC(=O)NC21 (stereo not drawn) | . | 4% | . | . | . | .
COC(=O)c1cc(N=Nc2sc(N)nc2C)cc(C(=O)OC)c1 | . | -2% | . | . | . | .
O=[N+]([O-])c1c(NCCO)cc(N2CCC3(CC2)OCCO3)c2nonc12 | 11% | -3% | -6% | . | ? | -30%
Cc1coc(C)c1C(=O)CC1(O)C(=O)N(CCc2ccccc2)c2ccccc21 (stereo not drawn) | 34%[38.3 µM] | -26%[46.1 µM] | -14% | 11 | 4.5µM* | ?
COc1ccc(NC(=O)Nc2c(C)noc2-c2ccccc2)cc1 | . | -1% | . | . | -8% | .
Cc1nn(-c2ccccc2)c2c1C(=O)N(c1ccccc1)C(=O)C(C)(C)C2 | 5%[38.3 µM] | -7%[46.1 µM] | 1% | 2 | 13µM* | -21%
Cn1cccc1Cc1nnc(SCC(=O)Nc2ccccc2F)n1CCc1ccccc1 | 11% | -11% | 1% | 2 | 25µM* | -14%
CSC1=Nc2sc3c(c2C2=NCCN12)CCCC3 | . | -1%[46.1 µM] | -13% | 27 | 14µM* | .
C=CCn1c(SCC(=O)N2CCCC2)nc2scc(-c3cccs3)c2c1=O | 2%[38.3 µM] | -6%[46.1 µM] | 2% | -2 | ? | -13%
Cc1nn(-c2ccccc2)c2c1C(c1cccs1)C(C#N)=C(N)O2 (stereo not drawn) | -2%[38.3 µM] | -15%[46.1 µM] | -6% | 11 | 11µM* | ?
O=C(Cn1cnc2c(oc3ccccc32)c1=O)N1CCCc2ccccc21 | 32%[38.3 µM] | -9%[46.1 µM] | 0% | -2 | 20µM* | -7%
C=CCOc1ccc2ccccc2c1/C=N/O | -15%[38.3 µM] | -12%[46.1 µM] | -5% | 0 | -2% | 2.5µM*
S=C(N/N=C/c1ccccc1)N1CCOCC1 | 3% | -18% | -6% | . | ? | -9%
COc1ccc(S(=O)(=O)NCc2cccs2)cc1 | 18%[38.3 µM] | 0%[46.1 µM] | 11% | -2 | 10µM* | -19%
Cc1csc2c(=O)n(CCO)c(=O)[nH]c12 | . | 4% | . | . | . | .
CCOC(=O)c1c(-c2ccc(C)o2)csc1NC(=O)CN1CCC(C(N)=O)CC1 | 4% | -7% | . | . | 25µM* | .
SMILES | IMPase Li inh | NPSR antagonist | ALOX12 inhib | IMPase cell inh | ALDH1A1 inh | HPGD block
COC(=O)c1ccccc1S(=O)(=O)N(CCCN1CCOCC1)Cc1cccs1 | 10% | 4% | 3% | -3 | ? | 0%
O=C(CN1CCN(C(=O)c2ccco2)CC1)N1CCc2[nH]c3ccccc3c2C1 | . | 5% | . | . | 10µM* | .
NCCCCCCNS(=O)(=O)c1ccc2c(Cl)cccc2c1 | 19% | . | 1% | -3 | ? | 0%
COc1cccc(CN(C)CC(=O)Nc2sc3c(c2C#N)CCC3)c1OC | 15% | -40% | . | . | 25µM* | .
Cc1cc(C)cc(-n2c(SC(C)C(=O)NCc3ccc4c(c3)OCO4)nc3ccccc3c2=O)c1 (stereo not drawn) | 6% | -38% | 0% | 7 | 15% | 0%
O=C1c2nc3ccccn3c2C(=O)N1Cc1ccccc1 | ? | 1%[46.1 µM] | -5% | 8 | 18µM* | ?
CCOc1cc(/C=C2/NC(=O)N(CC(=O)OC)C2=O)ccc1OC | 5% | -14% | . | . | ? | .
Cc1cccc(C)c1OCc1n[nH]c(=S)o1 | 4% | -4%[46.1 µM] | 1% | 3 | 8.9µM* | -3%
O=C(CN1CCN(CC(=O)Nc2ccccc2Cl)CC1)Nc1ccc2c(c1)OCCO2 | -1%[38.3 µM] | -15%[46.1 µM] | -6% | 0 | 7.9µM* | -8%
NC1=C(c2ccc(F)cc2)C(=O)CS1 | 17%[38.3 µM] | 13%[46.1 µM] | -16% | -8 | 20µM* | 6.3µM*
CCC(Sc1ccc(C(=O)O)cc1)C(=O)O (stereo not drawn) | -6% | -3%[46.1 µM] | 3% | ? | -3% | -7%
O=C(NCC1CCCN(C(=O)CN2CCCCC2)C1)c1ccccc1Cl (stereo not drawn) | . | 12% | . | . | . | .

Compound activity (PubChem)
